Screens as filed in PubChem.
bovine MsrA act: activates bovine MsrA enzyme; purified bovine MsrA, absorbance read-out; activation, % at 10.6 µM; 360,000 compounds, 0.3% hits; AID 602163; in the data active = activation above about 7.5%;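 note: 0% = vehicle and 100% = reference activator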
rCAG binder-1: r(CAG) repeat RNA binding. TO-PRO-1 dye displacement fluorescence. inhibition, % at 3 µM. 370,000 compounds, 1.3% hits. AID 651821;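 active = inhibition above the plate cutoff, the mean of all test compounds on that plate plus 3 SD, cut at about 35% in these data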;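 note: 0% = DMSO alone and 100% = 100 µM mitoxantrone as full dye displacement; higher means more dye released from RNA so lower well fluorescence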
HGIII-sPLA2 inh: Blocks human group III sPLA2 activity; Q9NZ20; QFRET BODIPY PC-A2 liposome hydrolysis, fluorescence; inhibition, % at 12.2 µM; 370,000 compounds, 0.56% hits;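 active = inhibition above mean plus 3 SD of compounds lying within the high and low control bounds, cut at about 19% in these data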;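 note: 0% = median of test compound wells and 100% = no enzyme DMSO wells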
Target sequence (Q9NZ20 whole entry, looked up): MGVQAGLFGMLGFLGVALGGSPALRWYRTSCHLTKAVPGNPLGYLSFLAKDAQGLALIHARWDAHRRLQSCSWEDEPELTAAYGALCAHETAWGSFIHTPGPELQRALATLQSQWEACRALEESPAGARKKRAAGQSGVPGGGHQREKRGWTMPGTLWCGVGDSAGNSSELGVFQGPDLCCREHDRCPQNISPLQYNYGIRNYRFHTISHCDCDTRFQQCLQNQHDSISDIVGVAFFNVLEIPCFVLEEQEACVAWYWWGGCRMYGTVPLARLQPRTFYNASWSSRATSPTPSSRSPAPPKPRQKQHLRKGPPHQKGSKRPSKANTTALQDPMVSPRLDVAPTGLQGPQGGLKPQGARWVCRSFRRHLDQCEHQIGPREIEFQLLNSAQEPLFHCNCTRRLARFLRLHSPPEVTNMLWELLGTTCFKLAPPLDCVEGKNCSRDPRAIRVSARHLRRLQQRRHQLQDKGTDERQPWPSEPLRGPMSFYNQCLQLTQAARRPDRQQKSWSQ
MsrA inh: inhibitors of bovine MsrA | purified bovine MsrA, absorbance read-out | inhibition, % at 15.5 µM | 360,000 compounds, 0.75% hits | AID 651718; in the data active = inhibition above about 4.5%;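 note: 0% = vehicle wells with enzyme and 100% = reference inhibitor wells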
rCAG bind conf: r(CAG) RNA repeat binding, confirmation | 4,300 compounds, 70% hits | shares compounds with rCAG binder-1 | TO-PRO-1 dye displacement fluorescence | inhibition, % at 3 µM;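 active = inhibition above a per-plate cutoff, the mean inhibition of sample wells plus 3 SD, cut at about 35% in these data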;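 note: loss of TO-PRO-1 fluorescence as compound displaces dye from 1x1 AA loop RNA; 0% = DMSO only wells and 100% = 100 µM mitoxantrone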
dCAG dye counter: disrupts DNA CAG TO-PRO-1 complex, flagging rCAG hits; shares compounds with rCAG binder-1; d(CAG) DNA oligo TO-PRO-1 dye displacement, fluorescence; inhibition, % at 3 µM; 4,300 compounds, 94% hits; AID 652068;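 active = inhibition above its plate's cutoff, the mean test-well inhibition plus 3 SD, cut at about 4.8% in these data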;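 note: 0% = DNA dye mix with DMSO and 100% = 100 µM mitoxantrone; hits displace the dye from DNA and so lower well fluorescence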
DNA CAG DR: DNA CAG dye complex inhibition, dose response counter-screen; IC50, µM; 250 compounds, 20% hits; shares compounds with rCAG binder-1; DNA CAG/GTC duplex TO-PRO-1 dye displacement fluorescence; in the data active = IC50 below about 10 µM
dCAG TOPRO ctr: counter-screen for rCAG binders: DNA CAG TO-PRO-1 complex inhibitors, late stage; 30 compounds, 80% hits; shares compounds with rCAG binder-1; AID 720649; IC50, µM; d(CAG) DNA duplex TO-PRO-1 dye displacement, fluorescence
rCAG binder-2: binds r(CAG) RNA repeats in late stage dose response | shares compounds with rCAG binder-1 | r(CAG) RNA TO-PRO-1 dye displacement, fluorescence | IC50, µM | 30 compounds, 100% hits | AID 720651
* marks the source's active call; other numbers are inactive results; i = inactive; x = not tested or not shown. An excerpt weighted towards active compounds, which were near 2.8% of everything screened. Unless noted, the rule behind the calls is not given here.

SMILES	bovine MsrA act	rCAG binder-1	HGIII-sPLA2 inh	MsrA inh	rCAG bind conf	dCAG dye counter	others
CCc1ccc(/C=C/C(=O)c2cc(Br)ccc(=O)c2O)cc1	-9	46*	9	2	54*	25*
O=C(NN=Cc1ccccc1O)C(O)(c1ccccc1)c1ccccc1	0	6	-1	0	x	x
C=CCNc1nc(NCCOC)c2sc(-c3ccccc3)cc2n1	-3	3	-10	1	x	x
O=C(CSc1ccccc1)Nc1ccc(S(=O)(=O)Nc2ncccn2)cc1	-2	2	2	0	x	x
CC(=O)c1cccc(NC(=O)CN2CCN(Cc3ccccc3)CC2)c1	-3	-1	-3	0	x	x
Cc1cc(-c2cc(-c3ccc(Cl)cc3)on2)nc(NCC2CC2)n1	-3	3	0	-1	x	x
O=C(O)c1cccc(S(=O)(=O)Nc2cccc(S(=O)(=O)Nc3ccc(Br)cc3)c2)c1	-3	31	-28	-1	x	x
Cc1ccccc1S(=O)(=O)NC(=O)C1(C)CCN1C(=O)Cc1ccc(C(C)(C)C)cc1 (stereo not drawn)	-11	40*	-11	0	33	8.7*
Clc1cc(Br)ccc1OCCN1CCOCC1	-9	-4	3	-1	x	x
CCOc1ccc(C=NNc2ccc(S(=O)(=O)Nc3ccccc3C(=O)O)cc2[N+](=O)[O-])cc1OC	-6	x	x	x	x	x
COc1ccc(CC(N)c2csc(NC(=O)Nc3ccc(F)cc3)n2)cc1 (stereo not drawn)	-1	43*	6	4	21	9.5*
O=C(c1ccc(NC(=O)C(c2ccccc2)c2ccccc2)cc1)c1ccc(C(=O)O)c(C(=O)O)c1	-2	42*	-6	2	18	3
Cc1ccc(/C=C2\SC(=S)N(CCC(=O)NNC(=O)c3ccccc3O)C2=O)cc1	-3	6	9	-1	x	x
COC(=O)c1cc(C(c2ccccc2O)C2CCCO2)n2cccc(C(C)(C)C)c12 (stereo not drawn)	x	7	2	x	x	x
CCc1nnc(NS(=O)(=O)c2ccc(NC(=O)C(c3ccccc3)c3ccccc3)cc2)s1	-1	84*	-85	1	72*	34*	DNA CAG DR=9.2*
Cc1cc(OC(C)C(=O)NC(Cc2c[nH]c3ccc(O)cc23)C(=O)O)c2c(C)c(C)c(=O)oc2c1 (stereo not drawn)	-1	13	-13	0	x	x
O=C(O)c1ccc(N/N=C/c2ccc(-c3ccc(Br)cc3)o2)cc1	-4	49*	-29	3	49*	14*
O=S1(=O)CC(N2CCSCC2)CN1Cc1cn(Cc2cccc(C(F)(F)F)c2)nn1 (stereo not drawn)	0	2	7	-1	x	x
Cc1nc(-c2ccccc2)[nH]c(=O)c1Oc1ccc(Cl)cc1Cl	-1	0	9	1	x	x
Brc1ccc(N/N=C(/N=Nc2nn[nH]n2)c2ccccc2)cc1	-2	95*	-12	2	92*	67*
O=C(O)CN1C(=O)/C(=C\c2ccccc2OCc2ccccc2)SC1=S	-7	73*	-20	4	73*	33*	DNA CAG DR=i
Cc1cc(NC(=O)CSc2sc3c(O)cc(=O)[nH]c3c2C#N)ccc1Br	-1	51*	7	4	59*	32*
CC1CCCCC1NC(=O)C1CCN(S(=O)(=O)c2ccc(-n3cnnn3)cc2)CC1 (stereo not drawn)	-7	-1	5	1	x	x
Cc1ccc(NC(=O)CN2C(=O)S/C(=C\c3cc(C)n(-c4cccc(C(=O)O)c4)c3C)C2=O)cc1	-7	72*	-27	2	71*	32*	DNA CAG DR=i
C[C@@H]1Cc2c(O)c(O)cc(O)c2C(=O)O1	-8	x	x	x	x	x
SMILES	bovine MsrA act	rCAG binder-1	HGIII-sPLA2 inh	MsrA inh	rCAG bind conf	dCAG dye counter	others
CNc1ccc(Br)cc(C(=O)/C=C/c2cccc(Cl)c2Cl)c1=O	-2	48*	-2	2	50*	23*
O=C(O)C1=CC[C@@H](c2ccc(Cl)cc2)N(S(=O)(=O)c2ccc(Cl)cc2)[C@H]1c1ccccc1	-1	65*	-32	0	69*	30*
Cc1ccc2[nH]c(C)c(/C=N/Nc3nc4ccccc4s3)c2c1	-5	65*	4	2	47*	26*
CCCC[C@@H]1C=C(C(=O)O)[C@H](c2ccc(Br)cc2)N1S(=O)(=O)c1ccc(C)cc1	-7	53*	-26	2	54*	19*
O=C(COc1ccccc1/C=C1\SC(=S)NC1=O)Nc1ccc(F)cc1	-7	39*	-4	1	71*	32*	DNA CAG DR=i;dCAG TOPRO ctr=2.8*;rCAG binder-2=1.1*
CCOC(=O)c1[nH]c(=O)[nH]c1CSc1ccccn1	-2	6	5	1	x	x
Cc1nc2c(C(F)(F)F)cccc2c2c1CCS2	-10	-2	1	3	x	x
Cc1ccc(-n2c(SCC(=O)O)nc3c(sc(=S)n3-c3ccc(C)c(C)c3)c2=O)cc1	-3	51*	-29	3	42*	14*
O=C(NS(=O)(=O)c1ccc2ccc(S(=O)(=O)NCCSc3ccccc3)cc2c1)c1cccc2ccccc12	-1	88*	-113	0	88*	65*
Cc1ccc(O)c(Cc2cc(C)cc(Cc3cc(C)ccc3O)c2O)c1	-3	40*	-86	2	39*	11*
O=C(COc1ccc2c(c1)oc(=O)c1ccccc12)N[C@@H](Cc1c[nH]c2ccccc12)C(=O)O	-4	51*	-77	2	54*	18*
CCC(Oc1ccc(C)cc1)C(=O)Nc1ccc(S(=O)(=O)Nc2nccs2)cc1 (stereo not drawn)	-3	53*	-43	0	33	8.8*
O=C(Nc1cccc(S(=O)(=O)NC2=NCCC2)c1)c1cn(-c2ccccc2)nc1-c1ccc(F)cc1	0	9	-33	1	x	x
O=C(CNC(=O)c1ccccn1)N/N=C/c1ccc2c(c1)OCO2	-3	2	3	0	x	x
CCCn1c(=O)c(C(=O)NNC(=O)c2ccccc2[N+](=O)[O-])c(O)c2ccccc21	-1	6	14	2	x	x
CCCSc1nnc(NC(=O)CSc2nc3[nH]c(=O)cc(O)c3s2)s1	-1	37*	-6	1	27	7.8*
O=C(Nc1ccccc1C(=O)O)/C(=C/c1ccc(Cl)cc1Cl)NC(=O)c1ccco1	-10	52*	-13	2	27	6.0*
COCCN1C(=O)Cc2c1nc(N)c1c(N)nc(N3CCN(c4ccc(F)cc4)CC3)c(C#N)c21	-6	38*	18	1	22	15*
COc1ccc(-c2cc(C(=O)NNC(=S)NC(=O)c3c(-c4ccccc4)noc3C)[nH]n2)cc1	-1	70*	24*	2	75*	33*	DNA CAG DR=i;dCAG TOPRO ctr=i;rCAG binder-2=0.99*
NS(=O)(=O)c1ccc(N=Nc2c(=O)[nH]n3c(=O)c4c([nH]c23)CCCC4)cc1	-3	33	-6	2	x	x
COc1ccc(-c2nc3ccccc3nc2-c2ccc(OC)cc2)cc1	-2	-2	-7	1	x	x
